According to the supplement of paper PMC10849652:
The full data set covers some 7,900 targets. This sample favours those with a hit. About 0.6% of all pairs of compound and target were hits.

Assays:
Test in all cases: log2 fold change, soluble protein after heating vs DMSO (PISA); higher = thermal stabilisation; K562 cells, 10 uM, 30 min; active = over 0.2 and 3.5 SD of the protein, either way, in both replicates (recomputed)
[1] = compound: C1=CC=C(C=C1)[C@H](COC2=CC3=C(C=C2)NC(=O)N3)NC(=O)C4=CC=CN(C4=O)CC5=CC(=C(C=C5)F)F
Summary of the method: (§1)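 K562 cells at 2×10^6 cells/mL were treated with 10 μM compound for 30 min. Aliquots were heated for 3 min across 48°C-58°C, pooled, and extracted in PBS with 0.5% NP-40 at 4°C; soluble protein was the supernatant after 21,000xg for 90 min. Soluble protein was quantified by TMTpro 16plex LC-MS/MS with channel sums equalised, and reported as log2 fold change in thermal stability against DMSO controls, with values from duplicates.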

[2] = compound: CC1=C(SC2=C1C(=N[C@H](C3=NN=C(N32)C)CC(=O)N)C4=CC=C(C=C4)Cl)C
Summary of the method: as §1

[3] = compound: CC1=C2C(=CC=C1)N=C(N(C2=O)C3=CC=CC=C3C)CN4C=NC5=C(N=CN=C54)N
Summary of the method: as §1

[4] = compound: Cc1sc2c(c1C)C(c1ccc(Cl)cc1)=N[C@@H](CC(=O)OC(C)(C)C)c1nnc(C)n1-2
Summary of the method: as §1

[5] = compound: c1ccc([C@@H]2C[C@H]2NC2CCNCC2)cc1
Summary of the method: as §1

Measured: log2 fold change

TIMM29 (UniProt Q9BSF4)
Chain of UniProt Q9BSF4 (Q9BSF4 whole entry, looked up): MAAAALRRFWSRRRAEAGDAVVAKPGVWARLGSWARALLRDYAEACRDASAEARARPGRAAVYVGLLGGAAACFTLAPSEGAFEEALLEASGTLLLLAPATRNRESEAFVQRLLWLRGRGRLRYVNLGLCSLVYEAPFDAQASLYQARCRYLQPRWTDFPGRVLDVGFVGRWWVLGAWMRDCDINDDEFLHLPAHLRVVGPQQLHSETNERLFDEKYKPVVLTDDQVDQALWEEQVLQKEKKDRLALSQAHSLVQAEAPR
inactive: [1] -0.034 | [2] 0.114 | [3] -0.026 | [4] -0.006 | [5] 0.031

TATDN2 (UniProt Q93075)
Chain of UniProt Q93075 (Q93075 whole entry, looked up): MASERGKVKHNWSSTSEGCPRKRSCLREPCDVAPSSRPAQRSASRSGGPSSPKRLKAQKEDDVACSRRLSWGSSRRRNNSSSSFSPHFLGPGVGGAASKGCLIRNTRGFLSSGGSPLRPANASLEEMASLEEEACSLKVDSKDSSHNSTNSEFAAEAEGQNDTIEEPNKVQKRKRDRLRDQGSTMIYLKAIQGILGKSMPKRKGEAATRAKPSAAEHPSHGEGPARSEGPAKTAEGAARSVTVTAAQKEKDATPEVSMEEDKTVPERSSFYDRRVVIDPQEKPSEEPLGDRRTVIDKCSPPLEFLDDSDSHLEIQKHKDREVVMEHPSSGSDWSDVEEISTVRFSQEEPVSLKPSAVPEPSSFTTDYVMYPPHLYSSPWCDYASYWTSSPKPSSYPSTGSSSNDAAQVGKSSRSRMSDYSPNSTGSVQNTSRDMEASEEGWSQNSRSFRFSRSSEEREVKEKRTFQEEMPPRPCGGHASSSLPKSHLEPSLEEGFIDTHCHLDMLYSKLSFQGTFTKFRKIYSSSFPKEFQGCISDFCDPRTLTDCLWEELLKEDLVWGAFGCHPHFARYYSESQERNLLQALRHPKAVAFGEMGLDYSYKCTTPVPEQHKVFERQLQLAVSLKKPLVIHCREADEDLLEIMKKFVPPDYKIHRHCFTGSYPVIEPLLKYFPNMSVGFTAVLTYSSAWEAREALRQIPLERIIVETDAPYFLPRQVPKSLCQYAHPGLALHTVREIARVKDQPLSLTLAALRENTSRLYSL
inactive: [1] -0.044 | [2] -0.067 | [3] -0.037 | [4] 0.069 | [5] 0.071

TIAL1 isoform 2 (UniProt Q01085)
Chain of UniProt Q01085 (Q01085 whole entry, looked up): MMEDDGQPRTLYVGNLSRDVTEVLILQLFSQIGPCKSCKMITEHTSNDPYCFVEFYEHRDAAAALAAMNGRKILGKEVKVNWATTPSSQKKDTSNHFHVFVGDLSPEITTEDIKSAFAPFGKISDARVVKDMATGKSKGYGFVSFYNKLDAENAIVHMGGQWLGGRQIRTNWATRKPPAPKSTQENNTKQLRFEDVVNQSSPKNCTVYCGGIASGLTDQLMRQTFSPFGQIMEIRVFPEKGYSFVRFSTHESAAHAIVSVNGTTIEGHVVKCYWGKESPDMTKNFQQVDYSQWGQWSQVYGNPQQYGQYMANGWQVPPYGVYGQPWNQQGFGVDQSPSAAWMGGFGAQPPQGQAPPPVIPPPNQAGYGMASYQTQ
inactive: [1] -0.023 | [2] 0.049 | [3] 0.015 | [4] 0.043 | [5] -0.024

SPART (UniProt Q8N0X7)
Chain of UniProt Q8N0X7 (Q8N0X7 whole entry, looked up): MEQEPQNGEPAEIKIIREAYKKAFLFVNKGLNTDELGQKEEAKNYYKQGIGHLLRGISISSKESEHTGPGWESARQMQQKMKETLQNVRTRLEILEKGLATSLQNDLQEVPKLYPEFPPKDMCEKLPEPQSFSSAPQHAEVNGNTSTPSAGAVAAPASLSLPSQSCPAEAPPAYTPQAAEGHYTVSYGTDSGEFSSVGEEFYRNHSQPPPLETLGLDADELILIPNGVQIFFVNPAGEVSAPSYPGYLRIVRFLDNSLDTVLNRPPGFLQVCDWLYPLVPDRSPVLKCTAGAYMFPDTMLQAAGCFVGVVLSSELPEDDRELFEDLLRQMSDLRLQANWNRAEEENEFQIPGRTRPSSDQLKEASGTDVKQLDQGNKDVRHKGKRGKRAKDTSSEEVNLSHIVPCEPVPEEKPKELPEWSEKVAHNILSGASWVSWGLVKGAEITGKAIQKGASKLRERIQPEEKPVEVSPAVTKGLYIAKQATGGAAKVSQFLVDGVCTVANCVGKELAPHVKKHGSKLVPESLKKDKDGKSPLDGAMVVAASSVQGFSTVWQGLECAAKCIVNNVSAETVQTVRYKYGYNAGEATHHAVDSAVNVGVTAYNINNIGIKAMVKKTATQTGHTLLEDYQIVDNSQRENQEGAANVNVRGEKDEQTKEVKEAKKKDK
inactive: [1] -0.028 | [2] 0.043 | [3] 0.065 | [4] 0.018 | [5] -0.002

SORT1 (UniProt Q99523)
Chain of UniProt Q99523 (Q99523 whole entry, looked up): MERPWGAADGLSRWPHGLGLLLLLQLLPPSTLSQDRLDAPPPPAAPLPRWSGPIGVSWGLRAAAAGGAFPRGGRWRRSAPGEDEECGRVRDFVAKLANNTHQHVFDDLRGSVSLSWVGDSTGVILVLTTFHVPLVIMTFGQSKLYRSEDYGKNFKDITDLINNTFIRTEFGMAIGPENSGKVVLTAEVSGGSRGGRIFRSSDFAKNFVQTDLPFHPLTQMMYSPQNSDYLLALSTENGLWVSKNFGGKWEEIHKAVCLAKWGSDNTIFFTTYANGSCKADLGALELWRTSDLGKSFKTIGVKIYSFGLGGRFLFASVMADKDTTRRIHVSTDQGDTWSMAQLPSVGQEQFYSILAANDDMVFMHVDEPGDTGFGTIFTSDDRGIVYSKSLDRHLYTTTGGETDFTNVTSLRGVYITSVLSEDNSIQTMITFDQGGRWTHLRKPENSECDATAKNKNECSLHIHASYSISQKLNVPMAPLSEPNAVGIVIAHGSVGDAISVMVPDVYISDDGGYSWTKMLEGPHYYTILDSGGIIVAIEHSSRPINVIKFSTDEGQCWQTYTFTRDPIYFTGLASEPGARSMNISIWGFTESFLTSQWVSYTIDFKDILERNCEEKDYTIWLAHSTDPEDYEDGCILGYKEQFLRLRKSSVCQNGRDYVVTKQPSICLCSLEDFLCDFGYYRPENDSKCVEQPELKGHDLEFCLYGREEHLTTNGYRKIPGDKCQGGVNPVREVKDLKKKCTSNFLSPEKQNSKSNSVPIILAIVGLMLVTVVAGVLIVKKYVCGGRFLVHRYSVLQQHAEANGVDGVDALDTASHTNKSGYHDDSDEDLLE
inactive: [1] 0.029 | [2] -0.01 | [3] -0.03 | [4] 0.027 | [5] 0.009

SUPT16H (UniProt Q9Y5B9)
inactive: [1] -0.238 | [2] 0.023 | [3] 0.279 | [4] -0.106 | [5] -0.006

SNRPB2 (UniProt P08579)
Chain of UniProt P08579 (P08579 whole entry, looked up): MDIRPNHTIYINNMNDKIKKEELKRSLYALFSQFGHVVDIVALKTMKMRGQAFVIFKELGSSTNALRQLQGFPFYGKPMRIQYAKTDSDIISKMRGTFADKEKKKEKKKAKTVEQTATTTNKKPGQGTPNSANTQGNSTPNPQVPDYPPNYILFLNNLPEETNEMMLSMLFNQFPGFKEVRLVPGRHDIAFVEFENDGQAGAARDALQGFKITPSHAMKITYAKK
inactive: [1] 0.083 | [2] 0.002 | [3] -0.044 | [4] 0.07 | [5] 0.02

TBRG4 (UniProt Q969Z0)
Chain of UniProt Q969Z0 (Q969Z0 whole entry, looked up): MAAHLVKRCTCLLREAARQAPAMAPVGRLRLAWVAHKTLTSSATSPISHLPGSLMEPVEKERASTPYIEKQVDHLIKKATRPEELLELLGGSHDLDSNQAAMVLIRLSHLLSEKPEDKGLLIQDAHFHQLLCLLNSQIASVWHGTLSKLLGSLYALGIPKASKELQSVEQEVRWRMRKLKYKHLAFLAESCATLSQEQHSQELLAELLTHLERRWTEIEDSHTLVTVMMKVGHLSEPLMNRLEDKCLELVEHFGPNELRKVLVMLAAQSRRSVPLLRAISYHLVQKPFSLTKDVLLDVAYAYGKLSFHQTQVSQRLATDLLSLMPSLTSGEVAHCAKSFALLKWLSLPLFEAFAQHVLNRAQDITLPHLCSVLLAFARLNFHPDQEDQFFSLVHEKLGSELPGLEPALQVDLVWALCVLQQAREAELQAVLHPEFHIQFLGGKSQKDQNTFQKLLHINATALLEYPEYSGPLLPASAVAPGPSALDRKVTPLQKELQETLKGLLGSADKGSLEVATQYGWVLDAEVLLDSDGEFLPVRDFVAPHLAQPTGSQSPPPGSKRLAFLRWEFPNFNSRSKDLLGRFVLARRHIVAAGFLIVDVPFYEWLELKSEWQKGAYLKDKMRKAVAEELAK
inactive: [1] -0.106 | [2] 0.022 | [3] 0.077 | [4] -0.049 | [5] -0.017

SRC isoform 2 (UniProt P12931)
Chain of UniProt P12931 (P12931 whole entry, looked up): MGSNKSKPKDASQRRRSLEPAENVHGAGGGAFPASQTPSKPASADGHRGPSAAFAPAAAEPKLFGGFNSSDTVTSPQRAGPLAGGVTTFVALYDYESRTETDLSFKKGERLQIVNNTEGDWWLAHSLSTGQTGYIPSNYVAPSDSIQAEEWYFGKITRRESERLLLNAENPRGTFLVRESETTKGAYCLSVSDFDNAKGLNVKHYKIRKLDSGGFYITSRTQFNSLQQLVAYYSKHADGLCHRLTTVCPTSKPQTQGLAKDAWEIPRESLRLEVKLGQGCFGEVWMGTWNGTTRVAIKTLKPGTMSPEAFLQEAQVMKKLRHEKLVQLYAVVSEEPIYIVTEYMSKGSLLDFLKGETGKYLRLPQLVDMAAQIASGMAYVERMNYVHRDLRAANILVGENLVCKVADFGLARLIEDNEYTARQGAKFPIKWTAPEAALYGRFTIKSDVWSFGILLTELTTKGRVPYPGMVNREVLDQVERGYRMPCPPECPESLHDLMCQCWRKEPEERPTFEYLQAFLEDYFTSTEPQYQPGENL
inactive: [1] 0.016 | [2] 0.181 | [3] 0.125 | [4] 0.042 | [5] 0.003
